Inconclusive results are not listed. Calls of active or inactive are those of the source. The call rests on the fitted dose curve; in most records, active means well fitted curve in the direction sought with a large enough effect; inconclusive means small, poorly fitted or top-dose-only effect, or another doubt; inactive means no such curve, though single readings can be large; an effect the other way counts as inactive or inconclusive.
Assays:
[1] = qHTS of pediatric cancer cell lines to identify multiple opportunities for drug repurposing: Primary screen for U-2 OS cells (AID 1347096); further: nearly all actives have a fitted effect of over 50% in size; further: potency means the concentration at half of the fitted maximal effect
Method in brief: (§1)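 Cells (500-1,000/well) in growth media were settled 5 h at 37 degrees C, then given compounds for 48 h. Viability was read as CellTiter-Glo luminescence. Primary runs used MIPE at 11 points (0.78 nM-46 µM) and NPC at 8 points (0.59 nM-46 µM); follow-ups used 11 points.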

[2] = qHTS of pediatric cancer cell lines to identify multiple opportunities for drug repurposing: Primary screen for Saos-2 cells (AID 1347097); further: nearly all actives have a fitted effect of over 40% in size; further: potency means the concentration at half of the fitted maximal effect
Method in brief: (§2)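 Plated cells (500-1,000 per well, growth media) were allowed to settle for 5 hours, treated with compound dilutions for 48 hours, then lysed with CellTiter-Glo for 15 min at room temperature before luminescence reading.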

[3] = qHTS of pediatric cancer cell lines to identify multiple opportunities for drug repurposing: Primary screen for LAN-5 cells (AID 1347100); further: potency means the concentration at half of the fitted maximal effect
Method in brief: as §1

[4] = qHTS of pediatric cancer cell lines to identify multiple opportunities for drug repurposing: Primary screen for BT-12 cells (AID 1347101); further: nearly all actives have a fitted effect of over 25% in size; further: potency means the concentration at half of the fitted maximal effect
Method in brief: (§3)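 Cells (500-1,000/well) rested 5 h, then received compounds for 48 h; metabolically active cells were measured by CellTiter-Glo luminescence. Final concentrations spanned up to 46 µM (MIPE, 11-point) or 0.59 nM-46 µM (NPC, 8-point) in primary screens, 11-point in follow-ups.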

[5] = qHTS of pediatric cancer cell lines to identify multiple opportunities for drug repurposing: Primary screen for Rh18 cells (AID 1347102); further: nearly all actives have a fitted effect of over 65% in size; further: potency means the concentration at half of the fitted maximal effect
Method in brief: as §1

[6] = qHTS of pediatric cancer cell lines to identify multiple opportunities for drug repurposing: Primary screen for OHS-50 cells (AID 1347103); further: nearly all actives have a fitted effect of over 40% in size; further: potency means the concentration at half of the fitted maximal effect
Method in brief: as §3

[7] = qHTS of pediatric cancer cell lines to identify multiple opportunities for drug repurposing: Primary screen for control Hh wild type fibroblast cells (AID 1347106); further: nearly all actives have a fitted effect of over 55% in size; further: potency means the concentration at half of the fitted maximal effect
Method in brief: as §1

[8] = qHTS of pediatric cancer cell lines to identify multiple opportunities for drug repurposing: Primary screen for Rh41 cells (AID 1347108); further: nearly all actives have a fitted effect of over 70% in size; further: potency means the concentration at half of the fitted maximal effect
Method in brief: as §2

[9] = qHTS of pediatric cancer cell lines to identify multiple opportunities for drug repurposing: Primary screen for SK-N-SH cells (AID 1347098); further: nearly all actives have a fitted effect of over 65% in size; further: potency means the concentration at half of the fitted maximal effect
Method in brief: as §3

[10] = qHTS of pediatric cancer cell lines to identify multiple opportunities for drug repurposing: Primary screen for NB1643 cells (AID 1347099); further: nearly all actives have a fitted effect of over 50% in size; further: potency means the concentration at half of the fitted maximal effect
Method in brief: as §2

[11] = qHTS of pediatric cancer cell lines to identify multiple opportunities for drug repurposing: Primary screen for MG 63 (6-TG R) cells (AID 1347105); further: nearly all actives have a fitted effect of over 50% in size; further: potency means the concentration at half of the fitted maximal effect
Method in brief: as §2

[12] = qHTS of pediatric cancer cell lines to identify multiple opportunities for drug repurposing: Confirmatory screen for NB1643 cells (AID 1347109); further: nearly all actives have a fitted effect of over 45% in size; further: potency means the concentration at half of the fitted maximal effect
Method in brief: as §1

[13] = qHTS of pediatric cancer cell lines to identify multiple opportunities for drug repurposing: Confirmatory screen for A673 cells (AID 1347110);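 further: potency means the concentration at half of the fitted maximal effect; cells exposed to compound for 48 h before the viability read; nearly all actives have a fitted effect of over 65% in size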
Method in brief: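 Viability was read as ATP luminescence (CellTiter-Glo) after 48 h of compound exposure at 37 C in A673 cells seeded at 500-1,000/well. Titrations reached 46 uM final, with 11 points in the confirmatory screen. Concentration-response curves were fitted directly.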

[14] = qHTS of pediatric cancer cell lines to identify multiple opportunities for drug repurposing: Confirmatory screen for SK-N-MC cells (AID 1347111);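 further: potency means the concentration at half of the fitted maximal effect; cells exposed to compound for 48 h before the readout; nearly all actives have a fitted effect of over 70% in size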
Method in brief: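 Metabolically active cells were quantified by ATP-dependent luminescence (CellTiter-Glo, 15 min at room temperature) following 48 h treatment. Cells had been plated at 500-1,000 per well and settled for 5 h beforehand.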

[15] = qHTS of pediatric cancer cell lines to identify multiple opportunities for drug repurposing: Confirmatory screen for BT-12 cells (AID 1347112); further: nearly all actives have a fitted effect of over 55% in size; further: potency means the concentration at half of the fitted maximal effect
Method in brief: as §1

[16] = qHTS of pediatric cancer cell lines to identify multiple opportunities for drug repurposing: Confirmatory screen for LAN-5 cells (AID 1347113); further: nearly all actives have a fitted effect of over 65% in size; further: potency means the concentration at half of the fitted maximal effect
Method in brief: as §1

[17] = qHTS of pediatric cancer cell lines to identify multiple opportunities for drug repurposing: Confirmatory screen for NB-EBc1 cells (AID 1347115);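 further: cells exposed to compound for 48 h before the viability read; nearly all actives have a fitted effect of over 45% in size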; further: potency means the concentration at half of the fitted maximal effect
Method in brief: as §1

[18] = qHTS of pediatric cancer cell lines to identify multiple opportunities for drug repurposing: Primary screen for RD cells (AID 1347104); further: nearly all actives have a fitted effect of over 55% in size; further: potency means the concentration at half of the fitted maximal effect
Method in brief: as §2

[19] = qHTS of pediatric cancer cell lines to identify multiple opportunities for drug repurposing: Primary screen for Rh30 cells (AID 1347107); further: series mostly up to about 46 µM; nearly all actives have a fitted effect of over 75% in size
Method in brief: as §1

[20] = qHTS of pediatric cancer cell lines to identify multiple opportunities for drug repurposing: Confirmatory screen for DAOY cells (AID 1347114)
Method in brief: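 Viability measured as metabolically active cells via CellTiter-Glo luminescence following 48 hours of compound exposure, 11-point dilutions in confirmatory testing. 500-1,000 cells/well plated 5 hours before dosing; controls were DMSO and 2.3 µM bortezomib.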

Measured: Potency

CC(C)c1ccccc1Cc1cc(C(=O)Nc2ccc(S(=O)(=O)c3ccccc3C(C)(C)C)cc2)c(O)c(O)c1O
active: [2] 26.4 µM | [3] 23.5 µM | [4] 21.7 µM | [5] 18.7 µM | [6] 24.3 µM | [8] 18.7 µM
inactive: [1] | [7]

C[C@@H](Oc1cc(-n2cnc3ccc(CN4CCN(C)CC4)cc32)sc1C(N)=O)c1ccccc1C(F)(F)F
inactive: [11] | [8]
active: [1] 29.6 µM | [9] 0.108 µM | [10] 0.0235 µM | [3] 0.0332 µM | [4] 24.3 µM | [5] 20.9 µM | [6] 0.0968 µM | [12] 42.7 µM | [13] 0.117 µM | [14] 0.0537 µM | [15] 47.9 µM | [16] 10.7 µM | [17] 0.24 µM

COc1cc(C(C)C)c2c(c1)S(=O)(=O)N(COc1cc(=O)n3cccc(OCCN4CCCCC4)c3n1)C2=O
active: [2] 26.4 µM | [10] 13.2 µM | [18] 20.9 µM
inactive: [1] | [4] | [11] | [7] | [19]

Nc1ccn([C@@H]2O[C@H](CO)[C@H](O)C2(F)F)c(=O)n1
inactive: [1] | [5] | [7] | [19] | [8]
active: [2] 3.72 µM | [10] 0.469 µM | [3] 0.0935 µM | [13] 0.0585 µM

COc1ccc(C(=O)CC2(O)C(=O)Nc3c(Cl)ccc(Cl)c32)cc1 (configuration not stated)
inactive: [1] | [19]
active: [2] 2.09 µM | [3] 1.32 µM | [4] 3.43 µM | [6] 4.32 µM | [18] 5.9 µM | [11] 3.72 µM | [8] 3.72 µM

CCC(=C(c1ccccc1)c1ccc(OCCN(C)C)cc1)c1ccccc1
inactive: [1] | [5] | [11] | [19] | [17]
active: [2] 18.7 µM | [6] 21.7 µM | [14] 23.3 µM

CC(C)(C)c1cc(C(C)(C)C)c(NC(=O)c2c[nH]c3ccccc3c2=O)cc1O
active: [14] 14.7 µM | [20] 18.5 µM | [17] 16.5 µM
not listed: [2] | [7] | [8] | [12] | [13] | [15] | [16]
inactive: all other assays above

Cc1ccc(CN2CCNCC2)cc1NC(=O)CNc1ccc(F)c(F)c1
inactive: [1] | [10] | [3] | [4] | [18] | [11] | [7]
active: [9] 19.2 µM

Cc1ccc(C(N)=O)cc1Nc1nccc(-c2cn(C(C)C)c3cnccc23)n1
active: [2] 4.69 µM | [4] 6.85 µM | [6] 9.68 µM | [18] 16.6 µM | [8] 18.7 µM | [13] 9.55 µM | [14] 7.59 µM | [15] 13.5 µM | [16] 8.51 µM | [20] 13.5 µM
inactive: [1] | [10] | [5] | [7]

NC(=O)c1cccc2cn(-c3ccc([C@@H]4CCCNC4)cc3)nc12
inactive: [1] | [9] | [4] | [5] | [11] | [19] | [8] | [15]
active: [10] 20.9 µM | [3] 11.8 µM | [13] 5.22 µM | [14] 2.08 µM

Cn1c(CNc2ccc(C(=N)N)cc2)nc2cc(C(=O)N(CCC(=O)O)c3ccccn3)ccc21
inactive: [1] | [2] | [3] | [4] | [5] | [6] | [11] | [7] | [19] | [8]

C[C@@]12O[C@@H](C[C@]1(O)CO)n1c3ccccc3c3c4c(c5c6ccccc6n2c5c31)CNC4=O
inactive: [19]
active: [2] 3.32 µM | [9] 1.92 µM | [10] 1.66 µM | [3] 0.132 µM | [4] 8.63 µM | [5] 3.32 µM | [18] 6.62 µM | [11] 4.69 µM | [7] 23.5 µM | [8] 7.43 µM | [12] 1.85 µM | [13] 1.04 µM | [14] 0.261 µM | [15] 14.7 µM | [16] 5.22 µM | [20] 9.27 µM | [17] 5.85 µM

Cn1c2cc(S(C)=O)sc2c2cnn(Cc3cccc(N)c3)c(=O)c21 (configuration not stated)
inactive: [1] | [10] | [3] | [4] | [5] | [11] | [7] | [19]

C[C@]1(CO)CN(c2cc(C(=O)Nc3ccc4c(c3)-c3c(c(C(N)=O)nn3-c3ccc(F)cc3)CC4)c(Cl)cn2)C[C@@]1(C)CO
active: [2] 16.6 µM | [9] 19.2 µM | [10] 5.9 µM | [3] 5.26 µM | [5] 18.7 µM | [11] 9.35 µM

Cc1cnc(-c2cnc(NCCNc3ccc(C#N)cn3)nc2-c2ccc(Cl)cc2Cl)[nH]1
inactive: [1] | [3] | [6] | [7] | [12] | [15] | [16]
active: [18] 20.9 µM | [14] 11.7 µM | [20] 16.5 µM | [17] 14.7 µM

— PubChem BioAssay (NCATS)
